Test [1] in a line: qHTS assay to identify small molecule agonists of the estrogen receptor alpha (ER-alpha) signaling pathway in the presence of an antagonist - cell viability counter screen (AID 1259386).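 Note: cells exposed to compounds for 22 h at 37 °C before the viability read; nearly all actives have a fitted effect of over 30% in size.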 Note: potency is the fitted concentration of half-maximal effect. The gist of the method:
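Read-out: CellTiter-Fluor fluorescence after 1hr reagent incubation, measured in the same wells as the luciferase readout. VM7Luc4E2 cells were exposed to 15 compound concentrations with 10.0nM ICI-182,780 for 22hr at 37C.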
On the technique in general: Quantitative high-throughput screening tests each substance at several concentrations.

For test [2], the target named is Progesterone receptor (Homo sapiens) (UniProt P06401). Put plainly: qHTS assay to identify small molecule agonists of the progesterone receptor (PR) signaling pathway (AID 1346784; calls by dose curve; note: nearly all actives have a fitted effect of over 30% in size; note: potency is the fitted concentration of half-maximal effect). An outline of the steps: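 Compounds were tested for PR agonism in HEK 293T cells bearing a beta-lactamase gene under UAS control. Treatment lasted 16 hr at 37C; signal came from fluorescence of a FRET substrate.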

Test [3] shares this target. Put plainly: qHTS assay to identify small molecule antagonists of the progesterone receptor (PR) signaling pathway (AID 1346795; active = well fitted inhibition curve with a large enough effect in the signal ratio in the repeat runs, not every such curve was filed as active; the % refers to the signal ratio; note: potency is the fitted concentration of half-maximal effect). The gist of the method: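 In HEK293T cells bearing the PR-UAS-bla reporter, compound effects on promegestone-driven (1 nM) beta-lactamase expression are assessed after 16 hr using a fluorescent FRET substrate incubated 2 hr at room temperature.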

Test [4] in a line: qHTS assay to identify small molecule agonists of the progesterone receptor (PR) signaling pathway - cell viability counter screen (AID 1346799; calls by dose curve; note: nearly all actives have a fitted effect of over 45% in size). An outline of the steps: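 Here, 3,000 PR-UAS-bla HEK293T cells per well were treated with compounds for 16 hr after a 6 hr preincubation at 37C and 5% CO2; cell viability is the CellTiter-Glo luminescence signal.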
Test [5] in a line: qHTS assay to identify small molecule antagonists of the TGF-beta/Smad signaling pathway - cell viability counter screen (AID 1346824). Note: nearly all actives have a fitted effect of over 50% in size. An outline of the steps:
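SBE-bla HEK 293T cells were plated overnight at 37 C, then given compounds in DMSO plus TGF-beta1 (added as 0.25 ng/mL solution) for 5 hr. After the bla read, CellTiter-Glo was added to the same wells and luminescence read after 30 min at room temperature.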

Test [6] is described as follows: qHTS assay to identify small molecule agonists of the TGF-beta/Smad signaling pathway - cell viability counter screen (AID 1346829). Note: top concentration of the series differs between compounds; nearly all actives have a fitted effect of over 45% in size. An outline of the steps: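 HEK 293T SBE-bla line, 5 hr compound exposure at 37 C, multiplexed CellTiter-Glo viability read by luminescence.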
For test [7], the target named is Thyrotropin-releasing hormone receptor (Homo sapiens) (UniProt P34981). Put plainly: qHTS assay to identify small molecule antagonists of the thyrotropin-releasing hormone receptor (TRHR) signaling pathway (AID 1346877; active = well fitted inhibition curve with a large enough effect in the repeat runs, not every such curve was filed as active; note: series mostly up to about 51 µM). An outline of the steps:
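HEK293/TRHR cells, 18 h, 37 °C; Ca2+ dye 2 h; cpd 5 min RT; TRH 1 nM final; fluorescence read 3 min, 1 s intervals; 15 concs, triplicate.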

Test [8] in a line: qHTS assay to identify small molecule agonists of the TGF-beta/Smad signaling pathway (AID 1346859; active = well fitted activation curve with a large enough effect in the signal ratio in the repeat runs, not every such curve was filed as active; the % refers to the signal ratio; note: series mostly up to about 77 µM). The gist of the method:
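Each well held 4,000 SBE-bla HEK 293T cells incubated overnight before compound addition; 5 hr later the cleavable FRET substrate went on for 2 hr at room temperature, and fluorescence was read at two emissions.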

A short description of test [9]: qHTS assay to identify small molecule antagonists of the progesterone receptor (PR) signaling pathway - cell viability counter screen (AID 1346798). Note: series mostly up to about 92 µM; nearly all actives have a fitted effect of over 50% in size. An outline of the steps:
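Following a 4 hr attachment, PR-UAS-bla HEK293T cells in charcoal-stripped FBS medium were exposed to compounds with R5020 for 16 hr; CellTiter-Glo was added and luminescence read after 30 min at room temperature.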

Values without a mark were called inactive. Records with an inconclusive call do not appear. Calls of active or inactive are those of the source. Unless noted, calls come from the whole dose curve; as a rule, active = well fitted curve in the direction sought with a large enough effect in the repeat runs; inconclusive = weak or mixed curves; inactive = no such curve, though single readings can be large; an effect the other way counts as inactive or inconclusive.

Progesterone receptor (Homo sapiens), sequence (P06401 whole entry, looked up): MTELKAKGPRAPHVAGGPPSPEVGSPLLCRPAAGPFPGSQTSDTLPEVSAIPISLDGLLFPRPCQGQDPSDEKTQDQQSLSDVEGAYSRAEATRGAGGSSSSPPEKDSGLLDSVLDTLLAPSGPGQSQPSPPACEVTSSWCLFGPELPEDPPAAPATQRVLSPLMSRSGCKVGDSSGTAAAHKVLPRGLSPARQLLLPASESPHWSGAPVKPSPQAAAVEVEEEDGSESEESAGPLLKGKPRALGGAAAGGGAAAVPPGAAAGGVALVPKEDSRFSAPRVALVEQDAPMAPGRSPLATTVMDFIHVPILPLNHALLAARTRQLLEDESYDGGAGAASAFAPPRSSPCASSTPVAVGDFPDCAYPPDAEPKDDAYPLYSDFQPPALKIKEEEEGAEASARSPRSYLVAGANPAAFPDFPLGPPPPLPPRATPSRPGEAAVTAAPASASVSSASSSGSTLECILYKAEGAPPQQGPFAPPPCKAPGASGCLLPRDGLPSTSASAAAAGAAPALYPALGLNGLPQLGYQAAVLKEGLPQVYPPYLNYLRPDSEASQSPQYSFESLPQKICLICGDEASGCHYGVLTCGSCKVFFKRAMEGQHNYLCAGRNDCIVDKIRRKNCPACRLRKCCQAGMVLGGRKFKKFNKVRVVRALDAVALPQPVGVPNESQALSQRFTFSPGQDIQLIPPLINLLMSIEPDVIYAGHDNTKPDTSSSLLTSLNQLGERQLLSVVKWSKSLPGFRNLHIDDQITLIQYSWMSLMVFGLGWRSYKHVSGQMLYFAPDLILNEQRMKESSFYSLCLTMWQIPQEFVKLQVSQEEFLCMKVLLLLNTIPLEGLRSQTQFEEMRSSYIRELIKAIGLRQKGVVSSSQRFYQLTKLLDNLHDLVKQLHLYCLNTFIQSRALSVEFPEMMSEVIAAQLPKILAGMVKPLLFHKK
Thyrotropin-releasing hormone receptor (Homo sapiens), sequence (P34981 whole entry, looked up): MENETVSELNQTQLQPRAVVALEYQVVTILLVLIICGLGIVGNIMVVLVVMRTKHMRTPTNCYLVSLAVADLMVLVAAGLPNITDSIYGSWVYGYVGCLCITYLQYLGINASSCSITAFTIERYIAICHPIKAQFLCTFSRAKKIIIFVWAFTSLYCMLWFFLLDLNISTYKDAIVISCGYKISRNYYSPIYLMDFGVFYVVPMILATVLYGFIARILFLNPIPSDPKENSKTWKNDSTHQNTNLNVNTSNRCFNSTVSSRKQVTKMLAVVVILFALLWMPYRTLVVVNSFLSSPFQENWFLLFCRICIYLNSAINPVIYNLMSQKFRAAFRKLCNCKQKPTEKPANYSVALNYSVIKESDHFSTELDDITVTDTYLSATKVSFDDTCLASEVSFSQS

With `CCC(C)(O)CCC=C(C)C` (stereo not given), the Potency entry in [1], in test [2], in test [3] and in test [4] was “inactive” each time. Further, the compound was called inactive in test [5], in test [6] and in test [7].
In the case of `CC(C)(C)CC(C)(C)c1ccc(OCCO)cc1`, the Potency is 34.2 µM (active) in test [1] and 48.3 µM (active) in test [3]. Also, in [2], the Potency result was “inactive”. For the same compound, the outcome in test [5], in [6], in test [8] and in [7] was inactive.
Turning to `CCc1c2c(nc3ccc(OC(=O)N4CCC(N5CCCCC5)CC4)cc13)-c1cc3c(c(=O)n1C2)COC(=O)[C@]3(O)CC`, the Potency result in [1], in test [2], in [3], in test [9] and in test [4] was “inactive” in each case. For the same compound, the compound was classed as inactive in test [6] and in test [8].
For the compound `O=C(CCCN1CCC(O)(c2ccc(Br)cc2)CC1)c1ccc(F)cc1`, the Potency result in test [1], in [2], in test [9] and in test [4] was “inactive” each time. Besides, the call in test [5], in test [6], in [8] and in [7] was inactive.
As to `CN(C)CCOC1=Cc2ccccc2Sc2ccc(Cl)cc21`, the Potency result in test [1], in test [2], in [9] and in test [4] was “inactive” in each case. The compound was classed as inactive in [5], in test [6], in [8] and in test [7].
Regarding `O=C(CCCN1CCN(c2ccc(F)cc2)CC1)NC1c2ccccc2CSc2ccccc21` (stereo not given), the Potency result in [1], in test [2] and in test [4] was “inactive” in each case. Further, the call in test [5], in test [6] and in test [8] was inactive.
For the compound `CC(C)CCCCCOC(=O)CCCCC(=O)OCCCCCC(C)C`, the Potency entry in [1], in test [2], in [3], in test [9] and in test [4] was “inactive” throughout. Also, the compound was called inactive in test [5], in test [6], in test [8] and in [7].
On to `CCCc1c(OCCCOc2ccc(OCC(=O)O)cc2)ccc(C(C)=O)c1O`, for which the Potency entry in test [1], in test [2] and in [4] was “inactive” throughout. Besides, the compound was called inactive in test [5] and in test [6].
As to `CCCCCCCCCCCC[N+](C)(C)CCCS(=O)(=O)[O-]`, the Potency entry in [1], in test [2], in [3] and in test [9] was “inactive” each time. For the same compound, the compound was classed as inactive in [5], in test [6], in test [8] and in test [7].
On to `CCCCC(CC)C(=O)OCCOCCOCCOCCOC(=O)C(CC)CCCC` (stereo not given), for which the Potency result in test [1], in test [2], in test [3], in [9] and in [4] was “inactive” throughout. The result in test [5] and in test [7] was inactive.
For `CC(=O)Oc1ccc(C(=C2CCCCC2)c2ccc(OC(C)=O)cc2)cc1`, the Potency entry in test [1], in test [2] and in test [4] was “inactive” each time. Further, the Potency in test [3] is 13.3 µM (active). In addition, the outcome in test [5] and in test [6] was inactive.
Consider `CCCCC(=O)O[C@]1(C(=O)CO)[C@@H](C)C[C@H]2[C@@H]3CCC4=CC(=O)C=C[C@]4(C)[C@@]3(F)[C@@H](O)C[C@@]21C`, for which the Potency result in test [1], in [3] and in test [4] was “inactive” throughout. Further, in test [2], the Potency was 0.0019 µM (active). In addition, the compound was classed as inactive in [6].
Turning to `CC(=O)OCC(=O)[C@@]12OC(C)(C)O[C@@H]1C[C@H]1[C@@H]3C[C@H](F)C4=CC(=O)C=C[C@]4(C)[C@@]3(F)[C@@H](O)C[C@@]12C`, the Potency entry in test [1], in test [3] and in [9] was “inactive” in each case. Further, the Potency in test [2] was 0.0033 µM (active). Moreover, the compound was called inactive in test [5] and in test [6].
Consider `Nc1c(I)cc(I)c(C(=O)N(CCC(=O)O)c2ccccc2)c1I`, for which the Potency result in test [1], in test [2], in test [3], in [9] and in test [4] was “inactive” in each case. Moreover, the compound was called inactive in [6] and in [8].
Turning to `CCCCOC(=O)CCS`, the Potency entry in [1], in test [2], in test [3] and in test [4] was “inactive” each time. In addition, the compound was called inactive in test [6] and in test [8].
For `CO[C@H]1O[C@H](CO)[C@@H](O)[C@H](O)[C@H]1O`, the Potency entry in test [1], in test [2], in test [3], in test [9] and in test [4] was “inactive” in each case. The call in [6] was inactive.
With `CC(C)(CCl)c1ccccc1`, the Potency entry in test [1], in [2], in test [3], in test [9] and in test [4] was “inactive” in each case. The outcome in test [5], in [6] and in test [7] was inactive.
With `COc1ccc([C@@H]2Sc3ccccc3NC(=O)[C@@H]2O)cc1`, the Potency entry in test [1], in test [2] and in test [4] was “inactive” in each case. Further, the result in test [5] and in [6] was inactive.
As to `CCOC(=O)c1ccccc1OC`, the Potency entry in test [1], in test [2], in test [3], in test [9] and in test [4] was “inactive” in each case. Besides, the result in test [6], in [8] and in test [7] was inactive.
For `Cc1cc(OI)c(C(C)C)cc1-c1cc(C(C)C)c(OI)cc1C`, the Potency result in test [1], in test [2], in test [9] and in [4] was “inactive” throughout. Further, the call in [5], in test [6], in test [8] and in test [7] was inactive.
For `CCC(C(=O)OCCOCCN(CC)CC)c1ccccc1` (stereo not given), the Potency entry in test [1], in [2], in test [9] and in [4] was “inactive” in each case. Also, the result in [5], in test [6], in test [8] and in [7] was inactive.
For the compound `CC1=NN(c2ccc(C(=O)O)cc2)C(=O)C1`, the Potency result in test [1], in [2], in [3], in [9] and in test [4] was “inactive” each time. The call in [5], in test [6] and in test [7] was inactive.
Regarding `CCn1nc(C)c2c1C(=O)NCC(c1ccc(O)cc1)=N2`, the Potency entry in [1], in [2], in [3] and in test [9] was “inactive” each time. Also, the outcome in [5], in test [6] and in test [8] was inactive.
